Source: publication PMC6212790, “How bacterial xenogeneic silencer rok distinguishes foreign from self DNA in its resident genome”
Over roughly 33,000 sequences, “e-score” has its median near -0.038; the highest 2% begin near 0.33. The full list was thinned out, with the highest values kept by preference.

molecular target: T1, GST-Rok-C97-191 (Bacillus subtilis subsp. subtilis str. …, UniProt O34857 97-191); experiment: protein binding microarray; Rok is a gene silencer of Bacillus subtilis; high values mean tight binding; conditions: protein: recombinant; tags: GST (pTH5325, pDEST15-Magic modified); dsDNA, one strand shown
T1 sequence: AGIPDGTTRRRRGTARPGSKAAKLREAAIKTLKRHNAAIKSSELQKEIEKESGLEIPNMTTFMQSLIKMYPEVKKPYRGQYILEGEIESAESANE
How it was run: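 Each has a 25-mer constant primer and a 35-mer variable part from a de Bruijn sequence of order 10, covering every non-palindromic 8-mer at least 32 times (palindromic 16). Preference for each 8-mer is given as a rank-based, unitless enrichment score (E-score). Its range runs from 0.5 (most favored) to −0.5 (most disfavored).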

Sequence	binding signal [E-score]
AAGGACTG	-0.0637
ATTCTATC	0.414
AATAATAT	0.321
CCTATTCG	-0.0809
ACCACAGA	0.0469
CGGTAAGA	-0.0738
ACTTCCGG	-0.139
GATCTACC	0.35
AATACGCT	-0.133
ATTAGCAC	0.0299
CTACCTTA	0.264
AAGTGTCG	0.0859
CACAGTAG	0.0897
ACTATGGA	0.0778
ATGAACTC	-0.191
GAAATTAA	0.278
ACATCTAG	0.323
CATAGTAG	0.195
GAGTCCTA	-0.119
AGAAGCTC	-0.0476
AGTAGATG	0.29
AAATATAT	0.417
ATAGAATA	0.354
CAATTACC	0.0477
GTCGGAAC	0.0505

Sequence	binding signal [E-score]
CTCTTAGA	-0.0403
GGCGAAGA	-0.0389
TCGTAGAA	0.236
CAGAAATA	0.254
TGCCTAAA	-0.0357
AGTCAAAG	-0.141
CGTTTGTA	0.113
GACCGGAA	-0.0227
GCGGCCAA	-0.114
AGCTATTA	0.315
CAATGTAC	0.204
CAGCTCGG	-0.0345
GAACTATC	0.261
ATATTACA	0.304
CGTTTCTA	0.369
GCAACATA	0.217
GATCTAAC	0.0254
ATCTAGTC	0.287
CAACGGCA	-0.159
ACAACTAC	0.348
CCATCAGA	-0.0159
GACTCGTA	-0.148
AGACCTAG	0.0543
CATATTAA	0.194
CCTATATA	0.283

Sequence	binding signal [E-score]
CACAAGTA	0.205
AAATGTAT	0.27
AGTATAAA	0.289
AAAAGGGC	-0.186
AGTTAGAT	0.196
AGGACTAG	-0.0267
ACAGGCGG	-0.187
ATAGAATG	0.165
AAAAAACA	0.19
AATATTGA	0.22
AGCCCGCT	-0.168
GGACGTCC	-0.0863
GGAGTTGA	-0.137
TATGACAA	-0.00238
CAGCCTTA	-0.151
ACAGAGAG	-0.125
AAAACTGG	0.0097
CGCTAATA	0.286
ACACTACA	0.294
AGAGAAGG	-0.195
GGTAACTA	0.336
GTTCTACA	0.247
ACTAGAAC	0.255
AAGTTGGA	-0.145
ACTATCTA	0.364

Sequence	binding signal [E-score]
GCGATGCC	-0.131
AGGTAGAC	0.093
CGATAGTC	-0.0434
GGTAGTCA	0.192
TATACTAA	0.382
GCTAGATA	0.288
AATAATAA	0.371
AATAGTAA	0.338
AACTAACT	0.352
CGACCACA	-0.0849
GGTCGACA	-0.101
ATATTAAC	0.296
GTACGTAA	0.0489
TACTAGGA	0.115
TATGCCCA	-0.134
AATAGATT	0.352
GTATTAAA	0.158
ACTATTAT	0.364
GAGCTAGC	0.0567
TGAGGCAA	-0.148
CAATTATA	0.291
CTAGACCA	-0.196
ATGGTATA	0.353
ACGAATAG	0.0145
ATTTTCTA	0.379

Sequence	binding signal [E-score]
TCGATCAA	0.27
ATTATCTC	0.0108
CGTCGCTC	-0.161
AATTAGTA	0.408
CGAAACCA	-0.131
ATAGTAAA	0.357
AATCCTTA	0.107
TCGACTAA	0.0796
GATTGTAC	0.365
AGGTAGTA	0.328
GACCCAAC	-0.142
TAGACGAA	-0.0468
ATAGTTCG	0.354
CATTTATA	0.354
ACTGGCAT	0.00831
TGCTACCA	0.099
CATCAGAC	-0.171
CCTTAGGA	0.047
ACATATGT	0.4
AGTATATC	0.261
AATAACGA	0.169
CATATTGC	0.0992
GGAGTAGA	0.102
TAATAAAA	0.344
GAATTCAC	0.074

Sequence	binding signal [E-score]
ACGTACTC	0.0226
AAAATTTA	0.282
ATTGACCG	-0.00184
CTAAACTC	0.0554
CAATGACG	-0.168
GTAAGATA	0.229
ATACTTTA	0.196
CTTACCAA	0.0678
AGCTACCG	0.228
ACGACTTA	0.051
CGAAGCTA	0.0414
GTAATCTA	0.313
AGATTAGC	0.212
AAGACGGC	-0.186
TGTACAAA	0.355
AATAATAG	0.405
TACAGTCA	0.144
CCTAGATA	0.0777
ATGCAGTC	-0.0482
CAACAAGA	-0.163
ATAATTAA	0.298
GAATTTAA	0.124
GGTAGCGA	0.0646
ATCCTGTA	0.176
CGATAAGA	0.0724

Sequence	binding signal [E-score]
TAATATAA	0.309
CTATATAC	0.376
CATAGCTC	0.00142
GAAAACTA	0.336
AATGTAGA	0.359
ACTAACAC	0.0585
CCTACTAC	0.343
GATATTAC	0.328
CAGATATA	0.195
ACGTATAA	0.268
CCGAGTCG	-0.148
GTTATGCA	0.256
TATAGTGA	0.199
ATATCTAA	0.351
AATACTCT	0.131
CGATTATC	0.0925
AGACAATA	0.0922
GATTTGCC	-0.0374
ATAATAAT	0.31
ATAGTATC	0.278
ACGAGCAG	-0.19
ACTAGTTG	0.313
